The text below walks through data of PubChem BioAssay (NCI).

The structures appear in SMILES notation. Compounds without any hit were thinned out: in the full panel of roughly 83,000, 20% have a hit.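 Negative percent growth values reflect cell death: -40 means 40% of the cells present at the start died, and -100 means all died.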 A number with no mark means an inactive call. Activity calls are given as the source filed them. Rule for the calls: active = growth percent below 10; inactive = the rest.

What all share (test): NCI-60 one-dose screen, 48 h (100 = growth as untreated, 0 = no growth, -100 = all killed)
Details in all cases: 10 µM unless noted

Test [1] relates to DU-145 prostate.
For test [2], the system named is K-562 leukemia.
For test [3], the system named is MALME-3M melanoma.
Test [4] deals with MDA-MB-231 breast.
Test [5] relates to RXF 393 renal.
The test system of test [6] is SF-268 CNS.
In test [7] the test system is SF-295 CNS.
For test [8], the system named is SF-539 CNS.
The subject of test [9] is UACC-257 melanoma.
The test system of test [10] is M14 melanoma.

On to `Cc1ccccc1-c1cc(-c2ccc(Br)s2)[nH]c(=O)c1C#N`, for which the growth in test [1] was 110%; in [2], 90.3%; in test [3] it was 88.9%; in [4] it was 100%; in test [5], 106%; in test [6], 104%. The growth in test [7] was 95.1%; in [8], 112%; in test [9], 104%; in [10] it was 93.6%.
On to `O=[N+]([O-])c1cc2c(cc1Br)-c1ccccc1C2`, for which the growth was 113% in [1]; 95.6% in test [2]; 110% in test [3]; 90.8% in test [4]; 99.5% in test [5]; 98.1% in test [6]. For the same compound, the growth in test [7] is 93.4%; in [8], 101%; in [9] it was 98.8%; in [10], 78.7%.
In the case of `Cc1nc2cc(Nc3nc(Nc4ccc(F)cc4)nc(-c4cccs4)n3)ccc2n1Cc1ccccc1`, the growth was 75.2% in test [1]; 43.1% in [2]; 77.6% in test [3]; 69.1% in test [4]; 25.9% in test [5]; 63.7% in [6]. For the same compound, the growth was 51.9% in test [7], 59.9% in test [8], 57.5% in test [9] and 53.1% in test [10].
Consider `O=C(Nc1ccccc1)Oc1cccc2cccnc12`, for which the growth in test [1] is 92.9%; in test [2] it was 44.9%; in test [3], 108%; in test [4], 96.7%; in test [5] it was 116%; in test [6] it was 87.6%. In addition, the growth in test [7] is 83.9%; in [8] it was 95.5%; in test [9], 75.6%; in test [10], 57.6%.
With `CCCCCCCC/C=C\CCCCCCCCOc1cccc(CC(=O)NCC[N+]2(C)CCCCC2)c1`, the growth in test [1] is 84.5%; in test [2], 46.2%; in test [3], 79.1%; in test [4], 71.2%; in test [5], -2.16% (active); in test [6], 61.6%. In addition, the growth was 87.5% in [7], 99.1% in test [8], 98.5% in test [9] and 84.4% in test [10].
For the compound `Cc1ccc(S(=O)(=O)c2ccc3[nH]c(=O)[nH]c(=O)c3c2)cc1`, the growth was 107% in test [1]; 87.2% in test [2]; 119% in test [3]; 101% in test [4]; 114% in test [5]; 104% in [6]. In addition, the growth is 116% in [7], 101% in [8], 91.5% in test [9] and 101% in test [10].
On to `CCCCc1ccc(C(O)(CCN2CC3CCC(CC3)C2)c2ccccc2)cc1` (stereo not given), for which the growth in [1] was 99.8%; in [2] it was 75.2%; in test [3] it was 95.7%; in test [4], 99.1%; in test [5] it was 96.2%; in [6] it was 97.1%. Besides, the growth is 102% in [7], 101% in [8], 95.2% in test [9] and 91.7% in test [10].
On to `O=C1/C(=C/c2ccccc2F)CNC/C1=C\c1ccccc1F`, for which the growth in test [1] was -11.6% (active); in [2], 5.7% (active); in test [3], -9.46% (active); in test [4] it was -2.14% (active); in [5], -86.2% (active); in [6], -11.4% (active). In addition, the growth in [7] was -17.3% (active); in [8] it was -33% (active); in test [9], -46.1% (active); in test [10], -47.3% (active).
In the case of `O=C(N/N=C(\CS(=O)(=O)c1ccccc1)c1cc2ccccc2oc1=O)c1ccccc1`, the growth in [1] was 111%; in test [2], 109%; in test [3], 110%; in test [4], 99.4%; in test [5] it was 132%; in test [6], 99.2%. The growth was 101% in test [7], 103% in test [8], 94.6% in test [9] and 110% in [10].
In the case of `COC(=O)[C@H]1CCCN1C(=O)[C@H]1CCCN1C(=O)[C@@H](Cc1c[nH]c2ccccc12)NC(=S)Nc1cc(C(F)(F)F)cc(C(F)(F)F)c1`, the growth in test [1] is 51.7%; in [2] it was 34.2%; in [3], 47.4%; in [4], 44.5%; in test [5] it was 56.3%; in [6] it was 36.1%. Besides, the growth is -50.5% (active) in [7], 74.4% in [8], 75.4% in test [9] and 44.4% in [10].
With `CCC(=O)Nc1nnc(Cc2ccc(OC)c(OC)c2)s1`, the growth in test [1] is -49.6% (active); in test [2], 2.4% (active); in test [3] it was -46.3% (active); in [4] it was 1.66% (active); in [5], -32.9% (active); in test [6], -14% (active). Moreover, the growth was -78.7% (active) in test [7], -74.1% (active) in test [8], -26.3% (active) in test [9] and 22.7% in test [10].
On to `O=C1c2c(c3c4cc(Br)ccc4[nH]c3c3ccc4ccccc4c23)C(=O)N1O`, for which the growth in [1] is 103%; in test [2], 71.6%; in test [3], 126%; in [4] it was 81.7%; in test [5], 103%; in test [6] it was 81.1%. The growth in test [7] was 84.7%; in test [8], 96.4%; in test [9], 88.5%; in test [10], 94.1%.
Turning to `C=CC[P+](c1ccccc1)(c1ccccc1)c1ccccc1`, the growth in test [1] was 79.4%; in test [2], 27.2%; in [3], 47.8%; in test [4] it was 67.9%; in test [5] it was 95.3%; in test [6], 79.2%. Besides, the growth in test [7] is 80%; in [8], 61.1%; in [9], -3.34% (active); in test [10], 62.4%.
For `CCCCC(CCCC)(S(=O)(=O)CC)S(=O)(=O)CC`, the growth in [1] was 107%; in test [2] it was 101%; in [3] it was 99.8%; in [4] it was 119%; in test [5], 98.9%; in test [6], 109%. The growth is 100% in test [7], 101% in test [8], 101% in test [9] and 101% in test [10].
For the compound `CCN1C(=O)C2(Nc3ccccc3S2)c2cc(C)ccc21` (stereo not given), the growth was 101% in test [1]; 108% in [2]; 84.1% in test [3]; 105% in [4]; 93.7% in [5]; 98.2% in test [6]. Besides, the growth in test [7] was 101%; in test [8], 94.4%; in test [9] it was 101%; in test [10], 92.6%.
Regarding `O=c1oc2ccccc2cc1-c1csc(N=Nc2c(O)[nH]c3ccc(Cl)cc23)n1`, the growth in test [1] is 108%; in test [2] it was 98.7%; in test [3], 105%; in test [4], 102%; in test [5] it was 129%; in test [6] it was 98.4%. In addition, the growth in test [7] was 98.6%; in test [8], 94.5%; in test [9], 80.1%; in [10], 111%.
Regarding `COc1cc(Cn2cc(F)c(=O)[nH]c2=O)cc(OC)c1`, the growth in [1] was 114% [50 µM]; in test [2], 95.6% [50 µM]; in test [3] it was 108% [50 µM]; in test [4], 95.7% [50 µM]; in [5], 99.5% [50 µM]; in test [6], 96.1% [50 µM]. Further, the growth was 101% [50 µM] in [7], 101% [50 µM] in test [8], 110% [50 µM] in [9] and 100% [50 µM] in [10].
As to `O=S(=O)(Nc1ccccc1Cl)c1ccc(-c2cnc(C3CC3)o2)cc1`, the growth in test [1] is 13.5%; in test [2] it was 20.1%; in [3], 47.3%; in test [4] it was 34.8%; in [5], -27% (active); in test [6] it was 53.5%. Moreover, the growth is 12.2% in [7], -22.7% (active) in [8], 69.4% in test [9] and 19% in test [10].
With `O=C(N/N=C/c1ccc(OC(F)F)c(OC2CCCC2)c1)c1cnn2c1NC(c1ccccc1)C2` (stereo not given), the growth in [1] was 85.7%; in test [2] it was 38.6%; in test [3] it was 108%; in [4], 81.9%; in [5], 76.9%; in test [6] it was 64.2%. The growth is 80.3% in [7], 81% in [8], 88.2% in test [9] and 82.9% in test [10].
For `O=C1/C(=C/c2ccc(Cl)cc2)N=C(c2ccccc2)N1CCc1cccs1`, the growth in [1] is 48.4%; in test [2], 62.3%; in [3], 65%; in test [4], 64.8%; in test [5], 69.9%; in test [6], 74.7%. Further, the growth in test [7] was 51.5%; in [8], 40.3%; in [9], 56.3%; in test [10], 42.2%.
Consider `CN1CCN(c2ccc3nc(-c4ccc5nc(-c6ccc(C(F)(F)F)cc6)[nH]c5c4)[nH]c3c2)CC1`, for which the growth was 59.2% in test [1]; -34.2% (active) in test [2]; 18% in test [3]; 82% in test [4]; -14.3% (active) in test [5]; 70.8% in [6]. Further, the growth in [7] is 50.9%; in test [8] it was 47.2%; in test [9], 87.2%; in test [10], 43.8%.
In the case of `O=C(C[Si](CC(=O)c1cccc(C(F)(F)F)c1)CC(=O)c1cccc(C(F)(F)F)c1)c1cccc(C(F)(F)F)c1`, the growth in test [1] was 33.2%; in test [2] it was 4.55% (active); in test [3] it was 77.2%; in [4], 86.3%; in [5] it was 102%; in [6] it was 40%. Moreover, the growth in test [7] is 2.69% (active); in test [8], 107%; in test [9] it was 81.8%; in test [10] it was 89.4%.
Take `Clc1ccc2c(c1)C[C@H]1C[C@@H](c3cccs3)N2O1`: the growth was 106% in test [1]; 106% in test [2]; 95.9% in [3]; 113% in test [4]; 131% in test [5]; 102% in test [6]. Also, the growth was 94.4% in test [7], 92.3% in test [8], 105% in test [9] and 118% in test [10].
Regarding `CCCCCn1c(=N)n(CC(O)COc2cccc(C)c2)c2ccccc21` (stereo not given), the growth is 10.4% in test [1]; 6.52% (active) in test [2]; -6.7% (active) in test [3]; 22.8% in test [4]; 15.5% in test [5]; 25.6% in test [6]. Further, the growth in test [7] is -27.4% (active); in test [8] it was -14.7% (active); in [9], -19.6% (active); in [10] it was 15.9%.
Consider `COc1ccc(OC)c2ncccc12`, for which the growth in test [1] is 112%; in [2] it was 96%; in [3], 89.7%; in [4] it was 109%; in test [5] it was 107%; in test [6], 102%. Further, the growth in [7] is 95%; in [8], 102%; in [9], 110%; in test [10], 93.5%.
Regarding `O=c1c2cc(F)ccc2oc2c(NCCNCCO)nc3ccccc3c12`, the growth in test [1] is 35.8%; in [2] it was -36.9% (active); in [3], 56.4%; in test [4] it was 40.4%; in test [5], 34.3%; in [6], 47.5%. The growth was 63.6% in test [7], 46.3% in test [8], 92% in test [9] and 60.1% in test [10].
As to `Cc1oc2c(c1C(=O)N1CC[C@@H](N)C1)C(=O)c1c(c(O)c3ccccc3c1O)C2=O`, the growth is 24% in test [1]; 3.82% (active) in test [2]; 53.2% in test [3]; 35.2% in test [4]; 48.9% in [5]; 16% in test [6]. The growth in [7] was 29.9%; in test [8], 46.9%; in test [9], 74.8%; in [10], 38.8%.
